The values that follow come from PubChem BioAssay (EPA / NIEHS).

The nature of test [1]: ATG_CMV_CIS: Attagene CIS-FACTORIAL HepG2 Assay for human CMV (Internal Marker) (AID 2282928).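 Further: endpoint acts as a background internal control marker rather than a target.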 Conditions: HepG2 CMV promoter reporter, transcription factor profiling; actives raise or lower the signal. Put shortly:
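Endogenous transcription factor activity read in HepG2 via transfected cis-promoter reporter units. After 24 h dosing, reporter mRNA measured by RT-PCR/capillary electrophoresis; gain or loss of signal fit relative to DMSO.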

Test [2] is described as follows: ATG_DR4_LXR_CIS: Attagene CIS-FACTORIAL HepG2 Assay for human Liver X Receptor (LXR), DR4 submotif (AID 2282929). To be noted: HepG2 Attagene DR4 cis-reporter, mRNA transcription; actives raise or lower the signal. An outline of the steps: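 After transient transfection with multiplexed cis-promoter reporter units, HepG2 cells received test chemicals for 24 h. Reporter mRNA induction, detected by fluorescence after RT-PCR and capillary electrophoresis, was scored relative to DMSO.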

Test [3] can be described thus: ATG_AP_2_CIS: Attagene CIS-FACTORIAL HepG2 Assay for human Activator Protein 2 (AP-2) (AID 2282932). Conditions: HepG2 AP-2 cis-reporter, Attagene transcription factor profiling; actives raise or lower the signal. An outline of the steps: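 HepG2, transient MRTU transfection, cis-regulated reporters; 24 h compound exposure; RNA isolated, RT-PCR, 6-FAM labelling, HpaI digest, CE fluorescence. DMSO = negative control/baseline, bidirectional fit.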

The target of test [4] is Transcription factor E2F1 (Homo sapiens) (UniProt Q01094). Description: ATG_E2F_CIS: Attagene CIS-FACTORIAL HepG2 Assay for human E2F Transcription Factor 1 (AID 2282935). To be noted: HepG2 Attagene cis-reporter, E2F reporter RNA transcripts; actives raise or lower the signal. Put shortly:
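Cis-element reporter mRNA induction in transiently transfected HepG2, 24 h exposure. Activity fitted in both directions relative to DMSO negative control.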

A short description of test [5]: ATG_M_61_CIS: Attagene CIS-FACTORIAL HepG2 Assay for M61 Transcription Factor (Internal Marker) (AID 2282937). To be noted: HepG2 Attagene CIS-FACTORIAL M61 internal marker reporter; actives raise or lower the signal. Put shortly: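 Using transiently transfected HepG2 liver cells, reporter transcript levels were assessed 24 h post-dosing by RT-PCR and capillary electrophoresis. Changes in either direction were fitted relative to DMSO controls.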

Test [6] can be described thus: ATG_EGR_CIS: Attagene CIS-FACTORIAL HepG2 Assay for human Early Growth Response 1 (EGR1) (AID 2282938). Conditions: HepG2 Attagene CIS-FACTORIAL EGR reporter mRNA; actives raise or lower the signal. Put shortly:
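Fluorescent capillary-electrophoresis signal of reporter cDNA fragments serves as read-out. HepG2 cells bear transiently transfected cis-promoter reporter units and are exposed 24 h; gain- or loss-of-signal is fitted against DMSO.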

A short description of test [7]: ATG_Ets_CIS: Attagene CIS-FACTORIAL HepG2 Assay for human Erythroblast Transformation Specific (ETS) (AID 2282941). Conditions: HepG2 ETS cis-reporter transcription, actives raise or lower the signal. Put shortly: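 Steps: transfect HepG2 with multiple reporter units; treat compound 24 h; isolate RNA, DNase-treat, reverse-transcribe; PCR-amplify, label with 6-FAM, digest with HpaI; separate by capillary electrophoresis. Activity fitted both directions versus DMSO.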

The target of test [8] is Hepatocyte nuclear factor 3-beta (Homo sapiens) (UniProt Q9Y261). Description: ATG_FoxA2_CIS: Attagene CIS-FACTORIAL HepG2 Assay for human Forkhead box A2 (FOXA2) (AID 2282942). To be noted: HepG2 cis-reporter transcription factor activity, 24 h; actives raise or lower the signal. An outline of the steps:
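Fluorescence signal of reporter cDNA fragments, separated by capillary electrophoresis, reflects endogenous transcription factor activity in transfected HepG2 after 24 h. Both increases and decreases fitted against DMSO.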

Test [9] can be described thus: ATG_FoxO_CIS: Attagene CIS-FACTORIAL HepG2 Assay for human Forkhead box O (FoxO) (AID 2282943). To be noted: HepG2 Attagene cis-reporter, FoxO element, mRNA; actives raise or lower the signal. Put shortly: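 Human hepatoma HepG2 cells carry transiently introduced reporter transcription units controlled by cis promoter elements. Chemical treatment lasted 24 h, and mRNA signal was compared with DMSO.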

Test [10] is described as follows: ATG_GATA_CIS: Attagene CIS-FACTORIAL HepG2 Assay for human GATA Binding Protein (AID 2282944). Conditions: HepG2 GATA cis-element reporter, Attagene multiplex mRNA; actives raise or lower the signal. An outline of the steps: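 Measures endogenous transcription factor-driven reporter mRNA in HepG2 cells transiently carrying cis-regulated constructs. 24 h dosing; RNA via oligo(dT) reverse transcription, PCR, HpaI digestion, capillary electrophoresis; fitted relative to DMSO.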

Test [11] can be described thus: ATG_ISRE_CIS: Attagene CIS-FACTORIAL HepG2 Assay for human Interferon Regulatory Factor 1 (IRF1) binding to an Interferon-Stimulated Response Element (ISRE) (AID 2282948). Conditions: HepG2 ISRE cis-reporter (Attagene), mRNA transcription readout; actives raise or lower the signal. An outline of the steps: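 Transfected HepG2 (multiple reporter transcription units, cis elements) dosed 24 h. RNA → oligo(dT) RT → PCR → 6-FAM primer extension → HpaI → CE. DMSO = negative control/baseline.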

Test [12] can be described thus: ATG_M_32_CIS: Attagene CIS-FACTORIAL HepG2 Assay for M32 Transcription Factor (Internal Marker) (AID 2282949).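 Further: background control marker of the multiplexed CIS panel rather than a real target.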 Conditions: HepG2 Attagene cis-factorial M32 reporter, mRNA; actives raise or lower the signal. An outline of the steps: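 Fluorescent capillary electrophoresis peaks of HpaI-digested, FAM-labelled RT-PCR reporter products give the signal. Source: transiently transfected human liver HepG2 cells, 24 h after chemical dosing; bidirectional fitting against DMSO.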

Test [13] in a line: ATG_MRE_CIS: Attagene CIS-FACTORIAL HepG2 Assay for human Metal Responsive Element (MRE) (AID 2282954). Conditions: HepG2 MRE cis-reporter transcription, Attagene multiplex; actives raise or lower the signal. An outline of the steps: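 Transient MRTU transfection of HepG2 (FuGene 6); 24 h dosing; total RNA → oligo(dT) RT, PCR, 6-FAM primer extension, HpaI cut, CE. Bidirectional fit vs DMSO.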

Test [14] deals with Paired box protein Pax-6 (Homo sapiens) (UniProt P26367). Description: ATG_Pax6_CIS: Attagene CIS-FACTORIAL HepG2 Assay for human Paired Box 6 (PAX6) (AID 2282956). To be noted: HepG2 CIS-FACTORIAL PAX6 reporter transcription, RNA readout; actives raise or lower the signal. An outline of the steps: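 Transient MRTU transfection of HepG2 → compound exposure 24 h → TriZol RNA, oligo(dT) RT → PCR, 6-FAM primer extension, HpaI cut → capillary electrophoresis; activity fitted both directions against DMSO.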

A short description of test [15]: ATG_PXRE_CIS: Attagene CIS-FACTORIAL HepG2 Assay for human Pregnane X Receptor Element (PXRE) (AID 2282957). To be noted: HepG2 Attagene CIS-FACTORIAL PXRE reporter, mRNA; actives raise or lower the signal. An outline of the steps:
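Cis-element reporter mRNA in human hepatoma HepG2 cells is measured 24 h post-dosing by RT-PCR, primer-extension labeling and capillary electrophoresis; gain or loss of signal is fitted relative to DMSO.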

Test [16] in a line: ATG_Sox_CIS: Attagene CIS-FACTORIAL HepG2 Assay for human SRY-box transcription factor (SOX) (AID 2282960). To be noted: HepG2 Attagene cis-factorial SOX reporter, mRNA; actives raise or lower the signal. Put shortly: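 Using transiently transfected HepG2 cells, reporter transcription driven by cis elements was assessed 24 h after dosing. Signal was fluorescence of capillary-separated RT-PCR products, with DMSO defining baseline activity.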

Test [17] can be described thus: ATG_SREBP_CIS: Attagene CIS-FACTORIAL HepG2 Assay for human Sterol Regulatory Element Binding (SREBP) (AID 2282962). Conditions: HepG2 Attagene cis-factorial SREBP reporter, mRNA; actives raise or lower the signal. An outline of the steps:
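Transfected HepG2 (cis-regulated reporter library, endogenous TFs) → compound 24 h → total RNA → oligo(dT) RT → reporter-specific PCR → FAM primer extension, HpaI cut → CE fluorescence. Fit bidirectional vs DMSO.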

A short description of test [18]: ATG_TCF_b_cat_CIS: Attagene CIS-FACTORIAL HepG2 Assay for human T-Cell-Factor with beta-catenin (TCF/b-cat) (AID 2282965). To be noted: HepG2 TCF/beta-catenin cis-reporter transcription, actives raise or lower the signal. An outline of the steps:
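Measured: reporter mRNA in HepG2 transiently transfected with cis-promoter reporter units, 24 h after chemical addition. Fitting was bidirectional, DMSO as negative control.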

The nature of test [19]: ATG_TAL_CIS: Attagene CIS-FACTORIAL HepG2 Assay for human TAL Basal Promoter (AID 2282966).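 Further: background control endpoint measuring basal TAL promoter reporter mRNA not a specific factor.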 To be noted: HepG2 Attagene cis-factorial TAL promoter reporter; actives raise or lower the signal. An outline of the steps: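 In this cell-based multiplex, HepG2 liver cells bearing cis-promoter reporter constructs are dosed for 24 hours. Total RNA is reverse-transcribed and amplified, labelled fragments are sized by capillary electrophoresis, and signal changes are fitted bidirectionally versus DMSO.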

Test [20] can be described thus: ATG_TGFb_CIS: Attagene CIS-FACTORIAL HepG2 Assay for human Transforming Growth Factor (TGF) (AID 2282967). Conditions: HepG2 Attagene CIS TGFb reporter, mRNA transcription; actives raise or lower the signal. Put shortly: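 After a 24-hour incubation with compound, transfected HepG2 cells were lysed for RNA; reporter cDNA was amplified, fluorescently end-labeled and separated by CE. DMSO served as baseline for bidirectional fits.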

Each structure is given as a SMILES string. Activity calls are given as the source filed them. How the source made its calls: active means hit-call score of the fitted dose curve at least 0.9, where 1 is the maximum; inactive means score below 0.9.

Chain of Hepatocyte nuclear factor 3-beta (Homo sapiens) (Q9Y261 whole entry, looked up, the tested form may be a part): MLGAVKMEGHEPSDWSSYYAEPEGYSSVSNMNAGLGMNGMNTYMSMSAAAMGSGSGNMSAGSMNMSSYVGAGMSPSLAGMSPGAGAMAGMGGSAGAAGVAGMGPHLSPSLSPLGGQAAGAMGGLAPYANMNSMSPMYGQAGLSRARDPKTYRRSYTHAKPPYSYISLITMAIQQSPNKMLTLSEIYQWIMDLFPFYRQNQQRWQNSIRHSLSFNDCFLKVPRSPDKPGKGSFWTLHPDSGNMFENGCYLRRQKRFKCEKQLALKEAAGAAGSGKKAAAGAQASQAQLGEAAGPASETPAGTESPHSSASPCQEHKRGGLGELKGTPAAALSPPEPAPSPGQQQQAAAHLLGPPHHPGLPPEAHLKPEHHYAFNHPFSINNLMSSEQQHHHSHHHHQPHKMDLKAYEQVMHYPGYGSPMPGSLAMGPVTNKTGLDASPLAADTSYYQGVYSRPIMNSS
Chain of Paired box protein Pax-6 (Homo sapiens) (P26367 whole entry, looked up): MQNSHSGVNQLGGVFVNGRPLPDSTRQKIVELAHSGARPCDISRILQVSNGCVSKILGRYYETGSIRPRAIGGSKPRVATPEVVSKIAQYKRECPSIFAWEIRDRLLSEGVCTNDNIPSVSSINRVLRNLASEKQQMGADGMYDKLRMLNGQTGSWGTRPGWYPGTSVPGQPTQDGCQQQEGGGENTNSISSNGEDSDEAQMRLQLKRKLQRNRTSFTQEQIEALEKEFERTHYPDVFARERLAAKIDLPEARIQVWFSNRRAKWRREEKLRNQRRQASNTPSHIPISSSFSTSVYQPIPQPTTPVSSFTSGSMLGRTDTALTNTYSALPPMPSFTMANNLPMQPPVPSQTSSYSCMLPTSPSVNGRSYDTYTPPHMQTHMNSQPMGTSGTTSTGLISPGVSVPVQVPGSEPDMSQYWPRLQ
Chain of Transcription factor E2F1 (Homo sapiens) (Q01094 whole entry, looked up): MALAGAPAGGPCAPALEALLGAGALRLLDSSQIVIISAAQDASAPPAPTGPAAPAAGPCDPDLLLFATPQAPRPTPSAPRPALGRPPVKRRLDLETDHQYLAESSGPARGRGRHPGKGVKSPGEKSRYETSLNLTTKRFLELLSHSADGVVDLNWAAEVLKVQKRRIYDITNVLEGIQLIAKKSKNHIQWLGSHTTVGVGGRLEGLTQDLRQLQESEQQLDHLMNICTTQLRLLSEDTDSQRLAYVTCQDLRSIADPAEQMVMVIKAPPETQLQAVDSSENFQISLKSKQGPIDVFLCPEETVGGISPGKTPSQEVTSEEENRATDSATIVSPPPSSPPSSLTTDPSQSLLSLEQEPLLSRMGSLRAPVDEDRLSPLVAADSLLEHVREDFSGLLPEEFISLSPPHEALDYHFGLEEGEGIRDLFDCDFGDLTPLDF

Usually AC50 stands for the concentration at which the activity in the assay is half-maximal. In the case of `C=CC(=O)OCC(CC)CCCC` (stereo not given), the compound was classed as inactive in [1], in test [3], in test [4], in test [5], in test [6] and in [7]. Further, the compound was classed as inactive in test [8], in test [9], in test [10], in test [11], in [12] and in [13]. Moreover, the compound was called inactive in test [14], in test [15], in test [16], in test [17], in [18] and in test [19]. Besides, the call in [20] was inactive. In addition, the half-maximal activity concentration (AC50) in test [2] is 147 µM (active).

Turning to `O=C(O)COc1ccccc1`, the compound was classed as inactive in test [1], in test [2], in test [3], in test [4], in test [5] and in [6]. For the same compound, the compound was classed as inactive in [7], in test [8], in [9], in [10], in [11] and in test [12]. The compound was called inactive in test [13], in test [14], in [15], in test [16], in test [17] and in [18]. Also, the outcome in test [19] and in test [20] was inactive.

With `O=C(NC(=O)c1c(F)cccc1F)Nc1ccc(Oc2ccc(C(F)(F)F)cc2Cl)cc1F`, the AC50 in test [1] was 4.11 µM (active); in test [11], 26.3 µM (active); in [15], 3.15 µM (active). For the same compound, the result in [2], in [3], in test [4], in test [5], in test [6] and in [7] was inactive. Also, the call in test [8], in test [9], in [10], in [12], in test [13] and in test [14] was inactive. Moreover, the compound was called inactive in test [16], in [17], in test [18], in test [19] and in test [20].

On to `C[N+](=O)[O-]`, for which the outcome in test [1], in test [2], in test [3], in test [4], in test [5] and in test [6] was inactive. In addition, the result in test [7], in test [8], in [9], in test [10], in test [11] and in test [12] was inactive. The compound was called inactive in [13], in [14], in test [15], in test [16], in [17] and in test [18]. Moreover, the result in [19] and in test [20] was inactive.

As for `CN(C)C(=O)C(c1ccccc1)c1ccccc1`, the outcome in test [1], in [2], in test [3], in test [4], in test [5] and in test [6] was inactive. In addition, the compound was called inactive in test [7], in [8], in test [9], in test [10], in test [11] and in test [12]. For the same compound, the outcome in test [13], in [14], in test [16], in test [17], in test [18] and in test [19] was inactive. Further, the call in test [20] was inactive. Further, the half-maximal activity concentration (AC50) in [15] was 9.67 µM (active).

Take `CC(C)CCCCCCCOP(=O)(Oc1ccccc1)Oc1ccccc1`: the AC50 in test [1] is 55.6 µM (active); in test [2] it was 21.6 µM (active); in test [15] it was 0.408 µM (active); in test [17], 27.2 µM (active). Besides, the result in test [3], in [4], in test [5], in test [6], in [7] and in test [8] was inactive. The compound was called inactive in [9], in test [10], in [11], in [12], in [13] and in test [14]. Moreover, the compound was called inactive in test [16], in [18], in [19] and in [20].

In the case of `CCCCCCC1CCOC1=O` (stereo not given), the call in test [1], in test [2], in test [3], in [4], in [5] and in test [6] was inactive. Moreover, the call in test [7], in test [8], in test [9], in test [10], in test [11] and in test [12] was inactive. Moreover, the result in [13], in test [14], in test [16], in [17], in test [18] and in test [19] was inactive. In addition, in test [20], the call was inactive. In addition, in test [15], the AC50 is 100 µM (active).
